HCV inh – HCV inhibition; Huh7.5.1 HCVcc-Cre infection, luciferase reporter, 44 h; Potency, µM (series often up to 41.8 µM), without a hit: at the top dose activity change, negative = inhibition, hits mostly inhibitors; 3.4% of 340,000 active; AID 651820; also: % is scaled to controls: 0 for no effect and ±100 for the full control effect
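Cells (1,000/well) were plated 4 h before compound, then infected with HCVcc-Cre virus (~0.5 moi). After 44 h further culture, infection was read as luciferase luminescence following a 15 min substrate incubation at room temperature.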
NS1 function inh – inhibitors of influenza NS1 protein function | AID 2326 | Potency, µM (doses to about 46.1 µM), without a hit: at the top dose activity, positive = more growth | 0.4% of 270,000 active; calls by dose curve; also: actives are rising curves; nearly all actives have a fitted effect of over 50% in size
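Recovery from NS1-induced slow growth read by OD600 in budding yeast switched to galactose assay medium (pH 6.0, -URA) at 1:100 dilution. Compound 23 nl per well; the matching strain lacking NS1 serves as control.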
Pf growth 96h – inhibits malaria parasite growth, 96 h; P. falciparum luciferase reporter growth, 96 h; Potency, µM (highest dose often 28.7 µM), for the others: at the top dose activity change, negative = inhibition, most hits filed as inhibitors; 6.9% of 320,000 active; also: % is scaled to controls: 0 for no effect and ±100 for the full control effect
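Infected RBCs, 2% Hct / 0.05% parasitemia final; luciferase-reporter P. falciparum; cpd 96 h, 37 C, 5% CO2; luciferase detection reagent; luminescence.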
Pf growth 48h – P. falciparum growth inhibition at 48 hours (one generation) | P. falciparum luciferase growth in erythrocytes, 48 h | Potency, µM (series often up to 28.7 µM), inactives show at the top dose activity change, negative = inhibition, most hits filed as inhibitors | 5.9% of 310,000 active | AID 504832; also: % is scaled to controls: 0 for no effect and ±100 for the full control effect
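Luciferase-expressing parasites in RBCs, 2% Hct / 0.1% parasitemia final; RPMI 1640 + 0.5% Albumax; 37 C, 5% CO2, one generation; luminescence read-out, lower signal = inhibition.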
SARS PLpro yeast – blocks SARS-CoV papain-like protease in a yeast assay; S. cerevisiae expressing SARS-CoV PLpro, growth rescue; Potency, µM (titrated, usually from 32.9 µM), for inactives: at the top dose activity, positive = growth rescue, most hits filed as activators; 0.19% of 330,000 active; AID 485353; calls by dose curve; also: 0% is about no effect; nearly all actives have a fitted effect of over 55% in size
AMA1-RON2 inh – AMA1-RON2 (P. falciparum) interaction inhibition | Potency, µM (series often up to 58.2 µM), for the others: top-dose activity change, negative = inhibition, hits mostly inhibitors | AlphaScreen AMA1-biotinylated RON2 peptide binding | 0.2% of 360,000 active;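 also: 0% = vehicle wells and -100% = peptide control; nearly all actives have a fitted effect of over 45% in size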
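AMA1 (3D7) with his tag at 25 nM final met compounds first, then biotinylated RON2 peptide at 25 nM; detection used donor plus acceptor beads, 10 µg/mL apiece, read by AlphaScreen after 30 min at room temperature.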
Numbers without * were called inactive; ? = inconclusive; . = no result shown; [ ] = remark or other dose. Sampled rows, rich in hits. Any-hit rate of the full collection: about 12%. Unless noted, calls follow the shape of the dose curve; as a rule, active = well fitted curve in the direction sought with a large enough effect; inconclusive = small, poorly fitted or top-dose-only effect, or another doubt; inactive = no such curve, though single readings can be large; an effect the other way counts as inactive or inconclusive. Potency is read from the fitted curve at half-maximal effect.

SMILES	HCV inh	NS1 function inh	Pf growth 96h	Pf growth 48h	SARS PLpro yeast	AMA1-RON2 inh
O=C(CSc1nc(-c2ccco2)cc(C(F)(F)F)n1)NCCc1ccccc1	-25%	-4%	-13%	?	-1%	2%
COc1ccc(/C(C)=N/Nc2ccc(C(=O)O)cc2)c(OC)c1	33%	4%	200%	191%	12%	-20%
CCCOc1ccccc1-n1sc2c(c1=S)-c1cc(OC)cc3c1N(C(=O)C3=O)C2(C)C	13µM*	14%	?	.	-3%	2.8µM*
CN(CC(=O)Nc1nc2ccc(F)cc2s1)S(=O)(=O)c1ccc(Cl)cc1	?	2%	?	.	4%	9%
CC1(NC(=O)Nc2cc([N+](=O)[O-])ccc2O)CCS(=O)(=O)C1 (configuration not stated)	2%	.	22%	-1%	-3%	-3%
NC(=O)C1CCN(C(=O)C2CCC(=O)N(CC3CCCCC3)C2)CC1 (configuration not stated)	0%	-1%	?	33%	-3%	-3%
CC(C)C1N(C(=O)N2CCOCC2)CCN1S(=O)(=O)c1ccccc1 (configuration not stated)	2%	4%	6%	12%	1%	14%
O=C(CSc1nnc(Nc2ccccc2)s1)NCC1CCCO1 (configuration not stated)	8%	.	?	-13%	6%	-5%
OC[C@@H]1CN(Cc2ccc3c(c2)OCO3)C[C@H](n2cnc3c(N4CCOCC4)ncnc32)O1	.	.	.	.	.	30%
COc1cc2[nH]c(=S)nc(NCc3ccc(Cl)cc3)c2cc1OC	?	2%	?	12µM*	0%	94%
CCCC(C)NC(=O)C1CC(=O)N(CCc2ccc(F)cc2)C1 (configuration not stated)	11%	3%	0.93µM*	0%	-7%	-2%
Cc1cc(OC2CCCCC2)nc(NCc2ccccc2)n1	8%	-17%	5.2µM*	?	-1%	-1%
Cc1nc(-c2cccc(NC(=O)c3ccc(Cl)c(S(=O)(=O)N4CCCC4)c3)c2)cs1	.	.	.	.	.	-22%
CC(=O)Cn1nnc2sc(-c3ccccc3)cc2c1=O	-13%	.	18%	105%	2%	19%
CC(C)OC(=O)C1C(=O)CC(C)(O)C(C(=O)OC(C)C)C1c1cccc([N+](=O)[O-])c1 (configuration not stated)	10%	.	?	?	-3%	7%
COc1ccc(-c2cc(C(=O)Nc3ccc(C)c(N)c3)c3ccccc3n2)cc1	11µM*	-13%	-34%	?	-11%	-27%
COc1ccc(-c2nn(C)c(=O)[nH]2)cc1	10%	5%	48%	?	1%	24%
O=C(Nc1nc(-c2ccccc2)cs1)c1ccc(N2CCOCC2)c([N+](=O)[O-])c1	3.5µM*	15%	17%	?	-1%	?
O=C(Nc1ccc(Oc2ccc(C(=O)O)c(C(=O)O)c2)cc1)c1cccs1	18%	-1%	2.1µM*	7%	0%	-6%
Cc1cc(C)n2nc(C)c(-c3ccccc3)c2n1	-29%	.	.	.	.	15%
CC(Oc1cccc(Cl)c1)C(=O)Nc1ccccc1N1CCCCC1 (configuration not stated)	-8%	.	12µM*	5.9µM*	-2%	-3%
Cc1cnc(NC(=O)c2cccc(S(=O)(=O)N3CCOCC3)c2)s1	9%	.	?	18%	7%	60%
Cc1cc(C)n(CCC(=O)N2CCc3ccccc32)n1	7%	7%	9%	14%	?	-3%
Cn1c(SCC(=O)N/N=C/c2cc([N+](=O)[O-])ccc2O)nnc1-c1ccccc1	16%	4%	?	?	6%	17%
COC(=O)c1ccccc1Oc1ccc(NC(=O)CCCl)cc1	1%	.	-13%	-12%	-11%	5%
SMILES	HCV inh	NS1 function inh	Pf growth 96h	Pf growth 48h	SARS PLpro yeast	AMA1-RON2 inh
CC(C)CC(=O)N1CCN(S(=O)(=O)c2ccc(C3CCCCC3)cc2)CC1	11µM*	.	5%	?	5%	-6%
CCCCOc1ccc2c(c1)C(=O)c1cc(O)ccc1-2	?	-30%	48%	76%	-5%	-24%
Cc1cccc(NC(=S)N=Nc2c(O)n(CN3CCOCC3)c3ccccc23)c1C	-4%	3%	1%	4.7µM*	-39%	31%
O=C(CSc1ccc(Cl)cc1)Nc1ccc(-c2nc3ccccc3[nH]2)cc1	-11%	-4%	10%	4.1µM*	3%	9%[11.6 µM]
CCOc1ccccc1-c1cc(C(=O)Nc2ccc(C(=O)O)cc2)c2ccccc2n1	-2%	11%	10µM*	?	-3%	16%
CCCCSc1ncnc2c1ncn2C1CCCCO1 (configuration not stated)	-6%	.	.	.	.	6%
O=C(Nc1nnc(CCN2CCCCC2)s1)C1CCCCC1	11%	-7%	13µM*	7%	-2%	0%
O=C(NCC1(c2ccccc2)CCOCC1)c1cccs1	24%	2%	16%	-1%	-1%	-8%
CCN1Cc2cc(OC)ccc2-c2ccccc2S1(=O)=O	-1%	.	.	.	?	20%
O=C1C2CC(O)CN2C(=S)N1Cc1ccccc1 (configuration not stated)	4%	8%	-15%	?	0%	-19%
CCn1c(Cc2c(C)[nH]c3ccccc23)nnc1SCC(=O)NCc1ccccc1	16%	-2%	?	?	-11%	19%
Cc1cccn2cc(-c3ccc(S(=O)(=O)N4CCCCC4)cc3)nc12	-29%	1%	10µM*	17%	-2%	-7%
COc1cccc(CNC(=O)C2Cc3cc(S(=O)(=O)N4CCCC4)ccc3N2C(C)=O)c1OC (configuration not stated)	1%	-5%	15µM*	-9%	4%	13%
COC(=O)c1cccc(N(CC(=O)NC2CCCC2)C(=O)CNC(=O)c2cccs2)c1	15%	1%	33%	6%	1%	6%
Cc1ccc(C(=O)NC(C)(COc2nonc2C)COc2nonc2C)cc1	-30%	-5%	.	12µM*	-1%	10%
CC(Sc1nn(-c2ccccc2)c(=S)s1)C(=O)NCC1CCCO1 (configuration not stated)	-3%	.	13µM*	9.3µM*	.	0%
CN(C(=O)c1ccc(Oc2ccc([N+](=O)[O-])cc2)cc1)C1CCCCC1	13µM*	-36%	0%	0%	-4%	-1%
COc1ccc(N(C)S(=O)(=O)c2cccc(C(=O)OC(C)C(=O)NC3CCCCC3C)c2)cc1 (configuration not stated)	-17%	.	21%	12µM*	.	10%
COc1ccc(CN2CCN(C(c3ccc(F)cc3)c3ccc(F)cc3)CC2)c(OC)c1OC	1µM*	.	6.7µM*	9.5µM*	.	?
